Giardia kill: Small Molecules that selectively kill Giardia lamblia: qHTS; hit rate 0.15% among 340,000; activity change, % at 7.66 µM, hits read low; Giardia lamblia trophozoite viability; in the data active means activity change below about -80%; inconclusive means between about -30% and that limit;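 further: parasites exposed to compound for two days anaerobically before the ATP read; on the % scale 0 is the no-effect control and ±100 the full control effect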
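Luminescence from cellular ATP indicates surviving trophozoites (100 cells/well) following 48 hrs anaerobic compound treatment at 37 deg C; signal develops 15-30 min at room temperature.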
MCF10A rereplic: A quantitative high throughput screen for small molecules that induce DNA re-replication in MCF 10a normal breast cells; Potency, µM (doses to about 46.1 µM), inactives show at the top dose activity, positive = re-replication, actives largely listed as activators; AID 624296, 2012; MCF 10A DNA re-replication, Hoechst nuclear intensity, 48 h; hit rate 2.9% among 350,000; further: potency means the concentration at half of the fitted maximal effect; % of control where 0% means no effect; nearly all actives have a fitted effect of over 50% in size
Vif-A3G inh: qHTS for Inhibitors of Vif-A3G Interactions: qHTS; AID 602310, 2012; hit rate 0.076% among 410,000; Potency, µM (series often up to 46.1 µM), inactives show at the highest dose activity, negative = active, most hits filed as inhibitors; HeLa A3G-eYFP + Vif (tagged APOBEC3G with the HIV-1 protein that degrades it), YFP fluorescence, overnight; further: potency means the concentration at half of the fitted maximal effect; on the % scale 0 is the no-effect control and ±100 the full control effect; nearly all actives have a fitted effect of over 60% in size
Target sequence (Q9HC16 whole entry, looked up): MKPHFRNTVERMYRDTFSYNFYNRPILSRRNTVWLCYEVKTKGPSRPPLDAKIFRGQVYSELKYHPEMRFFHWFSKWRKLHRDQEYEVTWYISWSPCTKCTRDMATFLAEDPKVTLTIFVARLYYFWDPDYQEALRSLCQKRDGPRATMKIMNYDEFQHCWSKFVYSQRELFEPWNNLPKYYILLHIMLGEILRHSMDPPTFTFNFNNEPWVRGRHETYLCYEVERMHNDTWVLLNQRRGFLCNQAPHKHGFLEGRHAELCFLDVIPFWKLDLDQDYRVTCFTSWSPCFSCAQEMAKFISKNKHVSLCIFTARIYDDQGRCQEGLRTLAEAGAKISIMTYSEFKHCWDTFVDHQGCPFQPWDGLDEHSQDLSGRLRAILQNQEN
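Read-out is eYFP fluorescence (Ex 488/Em 500-530) from Vif-expressing HeLa A3G-eYFP cells; more signal means A3G escaped Vif-mediated degradation. Cells plated overnight, compound pinned in, incubated overnight at 37 deg C.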
IL1B secr inh: qHTS for Inhibitors of Inflammasome Signaling: IL-1-beta AlphaLISA Primary Screen | THP-1 LPS/ATP IL-1B secretion, AlphaLISA, 16 h; hits give low values | AID 743279, 2014 | activity change, % at 57.5 µM | hit rate 4.7% among 360,000; in the data active means activity change below about -50%; inconclusive means mostly about -30% to -49%; further: on the % scale 0 is the no-effect control and ±100 the full control effect
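THP-1 cells pretreated 1 hr with compounds (up to 57.5 uM final), then stimulated with LPS (250 ng/mL final) plus ATP (1.25 mM final); secreted IL-1B measured by AlphaLISA after 16 hr, decreased signal indicating inhibition.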
SW480 rereplic: A quantitative high throughput screen for small molecules that induce DNA re-replication in SW480 colon adenocarcinoma cells; SW480 DNA re-replication, Hoechst DNA content imaging, 48 h; Potency, µM (doses to about 46.1 µM), for the others: top-dose re-replication activation, most hits filed as activators; hit rate 1.8% among 340,000; AID 624297, 2012; further: potency means the concentration at half of the fitted maximal effect; % of control where 0% means no effect; nearly all actives have a fitted effect of over 55% in size
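SW480 cells exposed to compounds for 48 hr at 37 C, 5% CO2, then Hoechst-stained 40 min. Nuclear DNA content imaged by fluorescence scanning (405 nm excitation, 500-530 nm emission); re-replication scored as increased high-intensity nuclei.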
Vif-A3F inh: qHTS for Inhibitors of Vif-A3F Interactions: qHTS; AID 602313, 2012; hit rate 0.2% among 390,000; Potency, µM (highest dose often 46.1 µM), for the others: at the top dose activity, negative = active; HeLa A3F-eYFP + Vif (tagged APOBEC3F with the HIV-1 protein that degrades it), YFP fluorescence increase; further: potency means the concentration at half of the fitted maximal effect; % of control where 0% means no effect; nearly all actives have a fitted effect of over 65% in size
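HeLa cells stably expressing A3F-eYFP plus Vif, plated and incubated overnight at 37 deg C, then exposed to compounds overnight at 37 deg C. Blocked degradation read as raised yellow fluorescence (Ex 488/Em 500-530).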
Active calls of the source: *; ? = inconclusive; nt = not tested or not shown; [ ] = another dose, or the depositor's remark. This is a sample that favours compounds with a hit; in the whole collection about 6.9% have one here. Unless noted, the call rests on the fitted dose curve; in most records, active means well fitted curve in the direction sought with a large enough effect; inconclusive means small, poorly fitted or top-dose-only effect, or another doubt; inactive means no such curve, though single readings can be large; an effect the other way counts as inactive or inconclusive.

SMILES | Giardia kill | MCF10A rereplic | Vif-A3G inh | IL1B secr inh | SW480 rereplic | Vif-A3F inh
CC1C(=O)C(=O)C=CN1C (configuration not stated) | nt | 6.4% | nt | nt | -2.4% | nt
CCOC(=O)c1c(N)n(-c2cccc(OC)c2)c2nc3ccccc3nc12 | nt | nt | -1.9% | nt | nt | -0.4%
Clc1nssc1=Nc1nncs1 | -27.8 | ? | -5.3% | -72.8* | 1.5% | -4.0%
CC(C)(C)c1ccc(S(=O)(=O)N(CCCN2CCOCC2)Cc2cccs2)cc1 | 2.5 | 5.8µM* | 1.8% | ? | ? | ?
CCOC(=O)C1CCCN(S(=O)(=O)c2cc(OCC(N)=O)c(C)cc2Cl)C1 (configuration not stated) | -4.0 | -7.9% | -0.3% | -92.4* | 1.0% | -1.5%
Cc1[nH]c(C)c2c(=O)n(Cc3ccc(Cl)cc3)ncc12 | 8.8 | -6.3% | -15.3% | -9.4 | -14.6% | -0.1%
CCOc1cc(/C=C/c2cc(C(F)(F)F)[nH]c(=O)n2)ccc1O | 6.0 | ? | ? | -62.6* | ? | 8.0%
O=C(Nc1cccc(NC(=O)c2cccs2)c1)c1ccc([N+](=O)[O-])o1 | -89.4* | 18.5% | -4.2% | -101.8* | ? | ?
c1ccc(Cc2nnc(N3CCCCC3)c3ccccc23)cc1 | 4.4 | 20.3% | -5.1% | -86.3* | 2.9% | -5.9%
O=C(CSc1nnc(-c2ccccc2)n1Cc1ccccc1)NNC(=O)c1ccccc1O | 17.6 | 20.4% | ? | 10.0 | 5.17µM* | 1.8%
CC(C)NC1CCC(Nc2ccnc3cc(Cl)ccc23)CC1 (configuration not stated) | 24.6 | 13.4% | 6.7% | -93.2* | ? | 1.2%
O=C(NCc1ccccc1)C1CCN(S(=O)(=O)Cc2ccccc2)CC1 | nt | nt | 3.1% | nt | nt | -3.3%
CCNC(=O)C1CCN(S(=O)(=O)c2ccc3c(c2)CCCN3C(C)=O)CC1 | nt | nt | 0.4% | nt | nt | -5.7%
Cc1c(NC(=S)NC(=O)c2ccc(Cl)cc2)c(=O)n(-c2ccccc2)n1C | 9.3 | -0.1% | 0.0% | -4.4 | -1.7% | 8.9%
CCN(CC)CCn1c(=N)n(CC(O)COc2ccccc2)c2ccccc21 (configuration not stated) | 1.9 | 21.7% | 2.5% | -29.1 | 20.6µM* | 0.7%
CN(CC(=O)Nc1ccccc1Br)CC(=O)NC(c1ccccc1)c1ccccc1 | 21.9 | -22.3% | -0.1% | -50.7* | -64.5% | 1.2%
CCCCOc1ccc(CNC(=O)c2cnc3sc(N4CCC(C)CC4)nn3c2=O)cc1 | nt | nt | 3.2% | nt | nt | 1.2%
COC(CN(C(=O)CCl)C(C(=O)NC1CCCC(C)C1C)c1ccc(C)cc1)OC (configuration not stated) | 15.4 | ? | -0.8% | -100.0* | -5.6% | -0.9%
CCCCCCc1cc2cc(-c3nnc(-c4cc(OC)c(OC)c(OC)c4)o3)c(=O)oc2cc1O | -4.4 | 0.517µM* | ? | 39.5 | 8.2µM* | ?
O=C(CCCc1c[nH]c2ccccc12)Nc1ccc2ccccc2c1 | -0.5 | ? | -11.0% | -85.2* | 9.2% | -4.0%
COc1ccc(CNCC(O)COc2ccc(C(C)(C)c3ccccc3)cc2)cc1 (configuration not stated) | -2.5 | ? | -6.7% | -100.4* | ? | -2.5%
CCC(C)c1ccc(S(=O)(=O)Nc2cccnc2)cc1 (configuration not stated) | 30.1 | 1.9% | 4.3% | 34.1 | 29.3% | -19.4%
CCCCCCCCNCCS(=O)(=O)NC1CCCCC1 | -2.7 | ? | 2.1% | -70.2* | 2.4% | -5.1%
Cc1ccc(OCCn2c(C3CC(=O)N(Cc4ccccc4)C3)nc3ccccc32)cc1 (configuration not stated) | 1.2 | 11.6µM* | -11.0% | -21.8 | 0.7% | -10.0%
O=C(Nc1ccccc1N1CCCCC1)c1ccc(-c2ccc(Cl)cc2)o1 | 2.3 | ? | ? | 26.2 | 2.91µM* | 16.0%
SMILES | Giardia kill | MCF10A rereplic | Vif-A3G inh | IL1B secr inh | SW480 rereplic | Vif-A3F inh
COc1ccc(NC(=O)CC23CC4CC(CC(Br)(C4)C2)C3)c(OC)c1 | -10.7 | 2.1% | -1.5% | 18.5 | -3.5% | 5.8%
CC(=O)N1c2ccc(S(=O)(=O)NCCC(=O)NC3CCCCCC3)cc2CC1C (configuration not stated) | -1.5 | 0.0% | 0.3% | 18.0 | -4.5% | 2.7%
CCOC(=O)C1CCCN(C(=O)c2cc(-c3ccc(F)cc3)nc3ccccc23)C1 (configuration not stated) | -0.9 | 29.7% | -5.9% | -13.6 | 8.8% | 3.3%
O=C(C(Cc1ccccc1)n1cccc1)N1CCN(c2cccc(Cl)c2)CC1 (configuration not stated) | 12.6 | -1.1% | 4.6% | -1.6 | 10.9% | 5.6%
Cc1ccc(C(=O)CSc2ncc3c(n2)-c2ccccc2N(Cc2ccc(Cl)cc2)S3(=O)=O)cc1 | nt | nt | -0.3% | nt | nt | -1.0%
CC(C)(C)c1ccc(OCC(=O)Nc2ccc3c4c(cccc24)C(=O)NC3=O)cc1 | -0.7 | ? | 3.5% | -12.4 | -75.6% | 12.6µM*
C[C@@H]1CN([C@@H](C)CO)C(=O)c2cccc(NC(=O)C3CCCCC3)c2O[C@@H]1CN(C)Cc1ccc(Cl)c(Cl)c1 | 5.7 | 42.4% | -14.1% | -90.4* | 6.1% | -20.2%
Cc1cc(O)c(NC(=S)NC(=O)c2ccc(-c3ccc(Cl)cc3)o2)cc1C | 2.2 | 16.4µM* | -4.6% | -20.3 | 11.6% | -2.6%
COc1ccc(CCNC(=O)c2cnn3c2NC(=C2CC2)C=C3C(F)F)cc1OC | nt | nt | -16.0% | nt | nt | nt
CC12C=CC(=O)C=C1C(F)CC1C3CCC(O)(C(=O)CO)C3(C)CC(O)C12F (configuration not stated) | -3.0 | -5.8% | 0.3% | -24.1 | -6.5% | 5.7%
Cc1oncc1C(=S)Nc1ccccc1 | 3.1 | 8.2µM* | -1.2% | 22.6 | 6.51µM* | -5.1%
O=C(NCCCN1CCCC1)c1cc(Sc2ccc(F)cc2)nc2ccccc12 | 0.1 | ? | 1.5% | -51.8* | ? | -24.0%
CC(=O)Nc1ccc(-c2nnc(SCC(=O)c3ccc([N+](=O)[O-])cc3)o2)cc1 | nt | nt | 3.7% | nt | nt | -3.7%
O=C(Oc1oc(-c2ccco2)nc1C=Nc1ccccc1)c1ccco1 | -1.6 | 0.2% | -2.4% | ? | -1.0% | -14.2%
CC(C)n1c(=NC(=O)c2ccco2)c(C#N)cc2c(=O)n3ccccc3cc21 | -3.0 | 8.91µM* | 3.3% | 36.7 | 13µM* | 0.0%
CCN(CC)CCSc1nc2ccccc2c(=S)n1-c1ccccc1 | 23.4 | -1.6% | 1.2% | -56.0* | 8.4% | -1.1%
